# Most compounds without a hit are left out; they make up all but 3.4% or so of the library.
# Sm TGR block – blocks Schistosoma mansoni thioredoxin glutathione reductase. Q962Y6. purified TGR, DTNB reduction, TNB absorbance 405 nm. Potency, µM (highest dose often 114 µM), for inactives: at the highest dose activity change, negative = inhibition, hits mostly inhibitors. actives 3% (n = 360,000); note: nearly all actives have a fitted effect of over 60% in size
#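 Kinetic colorimetric format: TGR-catalysed, NADPH-driven DTNB reduction monitored via TNB absorbance. Enzyme dispensed at 20 nM; compound exposure 15 min at room temperature before reaction start.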
# Giardia FBPA inh-1 – inhibitors of Giardia lamblia fructose-1,6-bisphosphate aldolase; A8B2U2; purified Giardia FBPA; Potency, µM (highest dose often 59.6 µM), for inactives: at the highest dose activity, negative = inhibition, usual class: inhibitors; actives 0.71% (n = 290,000); note: nearly all actives have a fitted effect of over 55% in size
#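 40 nM FBPA preincubated 10 min at RT with compound (up to 57.5 uM final), then substrate plus GAPDH/TPI/NAD/arsenate coupling and diaphorase/resazurin added. Fluorescence read after 20 min at RT, 525/598 nm.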
# RE007 growth inh – less growth of the S. pombe RE007 Vpr strain | actives 0.21% (n = 360,000) | Potency, µM (titrated, usually from 92.2 µM), for inactives: at the top dose activity change, negative = less growth, most hits filed as inhibitors | S. pombe RE007 Vpr strain, BacTiter-Glo ATP luminescence, 24 h | AID 651644; active = well fitted falling curve with a large enough effect; inconclusive = small, poorly fitted or top-dose-only effect; inactive = no such curve, though single readings can be large or run the other way; note: nearly all actives have a fitted effect of over 50% in size
#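 Fission yeast strain RE007, carrying one chromosomally integrated HIV-1 vpr copy, was seeded at OD 0.01 in PMG+AL medium with 23 nL pinned compound. After 24 h at 30 °C and 99% humidity, viability was read by BacTiter-Glo luminescence.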
# AmpC detergent – inhibitors of E. coli AmpC beta-lactamase with detergent; P00811; AmpC hydrolysis of nitrocefin, absorbance 480 nm, 0.01% Triton; Potency, µM (highest dose often 114 µM), inactives show at the top dose activity change, negative = inhibition, most hits filed as inhibitors; actives 0.041% (n = 370,000);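 note: 0% = no-compound wells and -100% = no-enzyme wells; nearly all actives have a fitted effect of over 25% in size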
# Target sequence (P00811 whole entry, looked up): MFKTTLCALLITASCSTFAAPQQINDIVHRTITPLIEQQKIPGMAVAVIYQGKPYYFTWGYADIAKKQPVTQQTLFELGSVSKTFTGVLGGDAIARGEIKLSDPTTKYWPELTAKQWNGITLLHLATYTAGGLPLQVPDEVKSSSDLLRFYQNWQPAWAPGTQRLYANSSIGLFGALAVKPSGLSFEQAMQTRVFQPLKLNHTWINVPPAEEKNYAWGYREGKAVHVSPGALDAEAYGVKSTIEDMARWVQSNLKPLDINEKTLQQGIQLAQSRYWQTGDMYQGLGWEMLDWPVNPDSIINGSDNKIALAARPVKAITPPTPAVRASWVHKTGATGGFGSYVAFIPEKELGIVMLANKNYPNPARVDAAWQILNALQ
#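 20 mM phosphate pH 7.0 + 0.01% (detergent screen) or 0.0001% Triton X-100; 5.3 nM AmpC reagent; cpd preinc 15 min RT; nitrocefin (800 uM stock) to start; A480 q20 s × 4 min; Activity was normalised to no-enzyme and no-compound control wells.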
# AmpC no deterg – blocks E. coli AmpC beta-lactamase in detergent-free assay; P00811; AmpC nitrocefin hydrolysis, absorbance 480 nm, 0.0001% Triton; Potency, µM (titrated, usually from 57.1 µM), for inactives: top-dose activity change, negative = inhibition, hits mostly inhibitors; actives 0.52% (n = 330,000); AID 485341;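 note: plate controls were no compound for no effect and no enzyme for full effect; nearly all actives have a fitted effect of over 20% in size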
#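 20 mM phosphate pH 7.0 + 0.01% (detergent screen) or 0.0001% Triton X-100; 5.3 nM AmpC reagent; cpd preinc 15 min RT; nitrocefin (800 uM stock) to start; A480 q20 s × 4 min; Activity was normalised to no-enzyme and no-compound control wells.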
# Giardia growth – blocks growth of Giardia lamblia trophozoites; shares compounds with Giardia FBPA inh-1; Giardia lamblia trophozoite growth inhibition; Potency, µM (top dose mostly 57.5 µM), for the others: top-dose activity change, negative = inhibition, usual class: inhibitors; actives 5% (n = 1,500);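 note: trophozoites exposed to compound for 48 h at 37 °C; nearly all actives have a fitted effect of over 70% in size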
# Mammal cell tox – toxic to mammalian cells in Giardia aldolase counter-screen. Potency, µM (top dose mostly 57.5 µM), without a hit: top-dose viability change, negative = toxicity, usual class: inhibitors. actives 4% (n = 1,500). AID 2786. shares compounds with Giardia FBPA inh-1. mammalian cell viability counter-screen, qHTS;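 note: Chinese hamster ovary cells used as mammalian cytotoxicity surrogate; viability measured as cellular ATP by luminescence; compound exposure lasted 48 h before reading; nearly all actives have a fitted effect of over 60% in size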
# Giardia FBPA inh-2 – confirmation of Giardia fructose-bisphosphate aldolase inhibitors | shares compounds with Giardia FBPA inh-1 | purified Giardia aldolase enzyme activity, qHTS | Potency, µM (highest dose often 57.5 µM), inactives show at the highest dose activity change, negative = inhibition, actives largely listed as inhibitors | actives 5% (n = 1,500) | AID 2787; note: nearly all actives have a fitted effect of over 45% in size
# Rabbit FBPA inh – blocks rabbit muscle aldolase in Giardia aldolase selectivity test. shares compounds with Giardia FBPA inh-1. Rabbit muscle FBPA enzyme inhibition, selectivity counter-screen. Potency, µM (series often up to 57.5 µM), without a hit: at the highest dose activity, negative = inhibition, hits mostly inhibitors. actives 4% (n = 1,500); note: nearly all actives have a fitted effect of over 60% in size
# Target sequence (P00883 whole entry, looked up): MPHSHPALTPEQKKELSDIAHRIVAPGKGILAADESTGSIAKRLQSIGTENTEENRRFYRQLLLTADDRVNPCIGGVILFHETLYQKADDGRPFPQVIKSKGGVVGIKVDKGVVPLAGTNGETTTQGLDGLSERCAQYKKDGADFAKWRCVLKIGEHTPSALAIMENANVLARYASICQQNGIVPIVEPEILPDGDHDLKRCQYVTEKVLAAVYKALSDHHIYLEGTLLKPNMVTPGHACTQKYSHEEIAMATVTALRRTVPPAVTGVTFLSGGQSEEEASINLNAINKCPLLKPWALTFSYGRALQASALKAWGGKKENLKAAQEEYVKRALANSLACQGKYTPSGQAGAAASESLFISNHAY
# GAPDH coupling – GAPDH inhibition flagged for Giardia aldolase hits; AID 2795; actives 6% (n = 1,500); shares compounds with Giardia FBPA inh-1; Potency, µM (highest dose often 57.5 µM), for inactives: at the top dose activity change, negative = inhibition, actives largely listed as inhibitors; GAPDH coupling enzyme counterscreen, biochemical, qHTS; note: nearly all actives have a fitted effect of over 55% in size
# The depositor's hits bear a star; ? = inconclusive; . = no result given; [ ] = dose if it differs, or a comment. Unless noted, calls come from the whole dose curve; as a rule, active = well fitted curve in the direction sought with a large enough effect; inconclusive = small, poorly fitted or top-dose-only effect, or another doubt; inactive = no such curve, though single readings can be large; an effect the other way counts as inactive or inconclusive. Unless noted, % is set by controls: 0 for no effect and ±100 for the full control effect; potency is the fitted concentration of half-maximal effect.
SMILES,Sm TGR block,Giardia FBPA inh-1,RE007 growth inh,AmpC detergent,AmpC no deterg,Giardia growth,Mammal cell tox,Giardia FBPA inh-2,Rabbit FBPA inh,GAPDH coupling
CSc1nnc(C)c(=O)n1COC(=O)c1cc(Cl)ccc1[N+](=O)[O-],22µM*,5%,-8%,-3%,-45%,.,.,.,.,.
O=c1c(CO)cc(CO)cc(CO)c1O,0%,?,20%,-9%,-5%,-4%[38.3 µM],-10%,-23%,-10%,-16%
CCCN(CCC)S(=O)(=O)c1cc(CN2C(=O)c3cccnc3C2=O)ccc1OC,-8%,-4%,3%,-8%,26%,.,.,.,.,.
CSc1ccc(-c2sc(Nc3cccc4ccccc34)n[n+]2-c2ccccc2)cc1,-2%,25µM*,-9%,?,-19%,14%,-21%,-20%,-20%,-24%
O=c1ccc2c(-c3ccccc3)c3ccc(O)cc3oc-2c1,8.9µM*,14µM*,6%,-5%,-53%,?,5%,-23%,-5%,-9%
N#CCCn1cc(C=C2C(=O)NC(=O)NC2=O)c(-c2ccccc2)n1,-13%,3%,10%,-7%,-42%,.,.,.,.,.
Cc1cnn(C(=S)NCc2ccco2)c1,?,16µM*,-12%,-2%,-3%,-3%[10.4 µM],3%,-6%,4%,11%
CN(Cc1cnccn1)Cc1c(C(=O)N2CCc3ccccc3C2)nc2ccc(Cl)cn12,-20%[57.1 µM],-4%,-13%,-2%,84%,.,.,.,.,.
Cc1nnc(NC(=O)CN2CCN(Cc3ccccc3)CC2)s1,-25%,6.3µM*,-13%,-5%,-18%,14%[10.4 µM],6%,3%,14%,0%
O=C(COc1ccc2ccc(=O)oc2c1)NC(Cc1ccc(Cl)cc1)C(=O)O (centres undefined),10%,-1%,32%,-11%,-44%,.,.,.,.,.
COc1ccc(N2CC(NC(=O)C3CCCC3)CC2=O)cc1OC (centres undefined),-9%,.,.,-3%,.,.,.,.,.,.
CS(=O)(=O)N(CC(=O)NC1CCCCC1)c1cccc(F)c1,9%,5%,-2%,-1%,5%,.,.,.,.,.
CN(C)C(=O)c1nnsc1Sc1ccc(Cl)cc1,1%,1%,35%,6%,-5%,.,.,.,.,.
c1ccc(-c2ccccc2OCCOCCN2CCNCC2)cc1,.,20µM*,22%,-5%,31%,?,6%,-3%,3%,-16%
CCOc1ccccc1NC(=O)C(CC)Sc1nc2ccncc2[nH]1 (centres undefined),-7%,14µM*,-14%,1%,-29%,-14%[10.4 µM],4%,-6%,0%,2%
CCNC(=S)NS(=O)(=O)c1ccc(F)cc1,15%,?,?,-2%,-2%,4%[38.3 µM],3%,4%,-1%,2%
COc1ccc(S(=O)(=O)N2CCC(N3CCN(Cc4ccccc4)CC3)CC2)cc1,-27%,13µM*,-24%,3%,13%,63%,-2%,5%,2%,16%
Cc1ccc(-c2noc(=O)n2CC(=O)c2ccc(Cl)cc2)cc1,-3%,1%,1%,-6%,-28%,.,.,.,.,.
COc1ccccc1C(=O)n1nc(-c2ccco2)nc1SC,14µM*,-18%,10%,3%,-19%,.,.,.,.,.
CN(Cc1ccco1)S(=O)(=O)c1nnc(NC(=O)c2ccc(F)cc2)s1,0%,20µM*,-4%,?,-20%,7%[10.4 µM],8%,?,32µM*,20µM*
CC(CN1CCCC1)OC(=O)c1ccc(Cl)cc1Cl (centres undefined),0%,16µM*,-21%,-6%,-10%,18%,-10%,0%,-1%,-19%
CC1=CC(C)(C)N2C(=O)C3(N=C(N)NC(Nc4ccccc4)=N3)c3cc(C)cc1c32 (centres undefined),8%,0%,18%,-4%,-35%,.,.,.,.,.
CC(=O)c1sc(NC(=O)COc2ccc(C(C)C)c(C)c2)nc1C,7%,1%,37%,?,-19%,.,.,.,.,.
CC1(C)CC(=O)C(C=NCCN2CCN(C(=O)CCl)CC2)=C(O)C1,18µM*,0%,-3%,0%,-1%,.,.,.,.,.
CC(C)(C)OC(=O)C[C@@H]1C/C=C\C[C@H](CC(=O)N(CCO)Cc2ccccc2)C(=O)N[C@@H](Cc2ccccc2)COC1=O,.,.,7%,.,205%,.,.,.,.,.
SMILES,Sm TGR block,Giardia FBPA inh-1,RE007 growth inh,AmpC detergent,AmpC no deterg,Giardia growth,Mammal cell tox,Giardia FBPA inh-2,Rabbit FBPA inh,GAPDH coupling
CCOC(=O)C1Nc2ccc(C)cc2C2C=CCC12 (centres undefined),.,.,-4%,.,.,.,.,.,.,.
CCN1CCN(CCOCCOc2ccccc2-c2ccccc2)CC1,.,18µM*,.,-1%,47%,11%[10.4 µM],-9%,7%,-2%,2%
O=C(O)C1Nc2ccc(Br)cc2C2C=CCC12 (centres undefined),0.89µM*,-1%,5%,?,-44%,.,.,.,.,.
COC(=O)COc1ccc(S(=O)(=O)NCCC2=CCCCC2)cc1C,-7%,-5%,-4%,1%,-1%,.,.,.,.,.
CCOc1ccc(NC(=S)Nc2ccc3nsnc3c2)cc1,?,?,-28%,-12%,-27%,.,.,.,.,.
CN(Cc1ccccc1)S(=O)(=O)c1ccc2c(c1)n(C)c(=O)c(=O)n2C,9%,3%,4%,-2%,-7%,.,.,.,.,.
N#CC1=C(N)Oc2c(c(=O)oc3ccccc23)C1c1ccc(OC(=O)N2CCOCC2)cc1 (centres undefined),?,-3%,-5%,-1%,20%,.,.,.,.,.
Cc1ccc(NC(=O)CNCc2ccccc2Cl)cc1S(=O)(=O)N(C)C,-11%,22µM*,-6%,-5%,8%,?,-6%,6%,2%,2%
Cc1ccc(S(=O)(=O)CCC(=O)NCc2ccc(Cl)cc2)cc1,-6%,2%,-7%,-12%,-15%,.,.,.,.,.
